From PubChem BioAssay come the findings set out here.

Assay [1] in a line: inhibitors of TNFa-induced NFkB p65 translocation, primary screen, imaging, HUVEC, MLSMR starter and 10KST1 sets (AID 438;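 active = inhibition above 20% together with a positive visual image hit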;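 note: compound added about 3h40 before a 20 min TNFalpha stimulation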;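 for inhibition: signal is the nuclear over cytoplasmic p65 intensity ratio per well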). As to conditions: HUVEC TNFa-induced p65 nuclear translocation; cell count: measured here: nuclei count (cytotoxicity indicator), at 2.08 µM; inhibition: at 2 µM, stronger effect = higher value, 0% TNFa-plus-vehicle, 100% no-TNFa wells.
Assay [2] in a line: inhibitors of mutant huntingtin aggregation, primary screen, imaging, exon1htt(103Q)mCFP cells, high-content imaging (AID 483;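 active = visual image review flags a hit and inhibition of aggregation exceeds 20%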;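 note: compound exposure lasted 3 days before fixation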;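 for nuclei count: percent of the per-plate median nuclei count of sample wells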). As to conditions: exon1htt(103Q)mCFP cell line, aggregate imaging, at 2 µM; inhibition of aggregation: stronger effect = higher value; nuclei count: measured here: cell count, toxicity.
Assay [3] is described as follows: inhibitors of E-selectin induction by TNFa, primary screen, imaging, HUVEC, immunofluorescence, MLSMR starter and 10KST1 sets (AID 487;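 active = visually confirmed hit in the image check and inhibition above 20%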;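 for inhibition: signal is fraction of cell area covered by stained E-selectin grains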;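 for nuclei count: 100% = median nuclei count of all wells on the same plate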). As to conditions: HUVEC TNFalpha-induced E-selectin immunofluorescence imaging, at 2 µM; inhibition: stronger effect = higher value; nuclei count: measured here: cell number, toxicity.
The target in assay [4] is Voltage-gated potassium channel subunit beta-2 (Rattus norvegicus) (UniProt P62483). The assay is described as follows: KvBeta enzyme negative modulators, primary screen, biochemical, NADPH fluorescence (AID 622;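 active = fluorescence slope higher than the sample average by over 3 SD, cut at about -0.22 in these data, passing the limit was not always enough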;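 note: slope of raw intensity against log time taken from 70 to 1610 s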). The following applies: recombinant KvBeta, 4-cyanobenzaldehyde reduction, at 10 µM, stronger effect = higher value.
Assay [5] shares this target. The assay is described as follows: KvBeta positive modulators, primary screen, biochemical, NADPH fluorescence (AID 623).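 Note: fluorescence intensity change per second fitted from 20 to 320 s.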 The following applies: Recombinant KvBeta, NADPH fluorescence decrease slope, 10 min; at 10 µM; stronger effect = lower value.
Assay [6] addresses Alpha-2C adrenergic receptor (Homo sapiens) (UniProt P18825). The assay can be described thus: modulators of alpha2C/GIRK thallium flux, primary screen, cell-based, HEK293 alpha2C/GIRK1/2 (AID 624;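 active = fluorescence slope after compound addition differing from the mean of all screened samples at 99.7% confidence, in either direction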;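 note: slope of fluorescence ratio to pre-addition baseline per second over 15 to 24 s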). As to conditions: thallium flux BTC fluorescence, at 10 µM, actives lie on both sides.
Assay [7] is described as follows: inhibitors of Sendai virus-induced IRF3 signaling, primary screen, TLR/RLR signaling modifier project, cell-based, Sendai virus stimulus, luciferase, 10K MLSCN set (AID 602276;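 active = inhibition at or above 50% at 10 µM; inactive = inhibition below 50%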;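 note: firefly luciferase from ISG56 promoter only with Renilla not read in this screen; 0% = Sendai virus plus DMSO and 100% = medium plus DMSO without virus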). As to conditions: HEK293 RL24 IRF3 luciferase reporter, at 10 µM, stronger effect = higher value.
Assay [8] in a line: inhibitors of poly I:C-induced TLR3 signaling, primary screen, cell-based, poly I:C stimulus, luciferase, 10K MLSCN set (AID 602277;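 active = inhibition of the reporter signal at or above 50%; inactive = inhibition below 50%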). As to conditions: HEK293-TLR3 RL24 IRF3 luciferase reporter, at 10 µM, stronger effect = higher value.

Active and inactive are the calls of the source.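 Rule for the calls, unless noted: active = NADPH fluorescence slope more negative than the mean of all samples by about 3 SD, 99.7% confidence; inactive = the rest.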

Sequence of Alpha-2C adrenergic receptor (Homo sapiens) (P18825 whole entry, looked up): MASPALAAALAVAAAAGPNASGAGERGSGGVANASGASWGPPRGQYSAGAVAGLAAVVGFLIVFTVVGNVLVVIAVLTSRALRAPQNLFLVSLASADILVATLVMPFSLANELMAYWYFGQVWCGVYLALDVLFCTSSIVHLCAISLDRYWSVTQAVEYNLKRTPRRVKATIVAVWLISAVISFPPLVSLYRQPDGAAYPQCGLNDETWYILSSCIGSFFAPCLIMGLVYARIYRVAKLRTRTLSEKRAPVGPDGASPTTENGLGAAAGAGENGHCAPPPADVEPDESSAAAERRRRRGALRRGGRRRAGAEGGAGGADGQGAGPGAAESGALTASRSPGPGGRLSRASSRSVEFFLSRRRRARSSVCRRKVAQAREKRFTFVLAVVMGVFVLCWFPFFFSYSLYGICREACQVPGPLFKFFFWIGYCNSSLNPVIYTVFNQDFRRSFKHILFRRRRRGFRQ
Sequence of Voltage-gated potassium channel subunit beta-2 (Rattus norvegicus) (P62483 whole entry, looked up): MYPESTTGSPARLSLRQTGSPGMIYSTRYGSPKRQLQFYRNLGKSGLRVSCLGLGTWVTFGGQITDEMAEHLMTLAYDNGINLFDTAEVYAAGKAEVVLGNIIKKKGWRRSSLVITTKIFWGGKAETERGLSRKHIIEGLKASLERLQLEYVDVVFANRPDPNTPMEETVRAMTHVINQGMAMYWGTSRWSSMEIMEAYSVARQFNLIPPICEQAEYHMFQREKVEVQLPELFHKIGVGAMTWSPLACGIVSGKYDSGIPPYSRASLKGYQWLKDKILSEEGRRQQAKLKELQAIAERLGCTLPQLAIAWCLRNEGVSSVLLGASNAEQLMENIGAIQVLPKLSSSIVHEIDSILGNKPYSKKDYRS

On to `CC(=O)SCCC(=O)Nc1ccccc1`, for which, in assay [1], the cell count was found to be 646. Besides, the inhibition in assay [1] was -1.4% (inactive); in assay [3] it was -61.7% (inactive); in assay [7], 20.3% (inactive); in assay [8] it was 28.9% (inactive). Further, in assay [2], the inhibition of aggregation was -12.1% (inactive). The nuclei count in assay [2] is 122%; in assay [3] it was 108%. Further, in assay [4], the fluorescence slope is -0.498 (inactive). Moreover, in assay [5], the NADPH fluorescence slope was 3.1e-06 (inactive). In addition, the slope in assay [6] is 0.00709 (inactive).

Regarding `CCOC(=O)c1cnc(SC2CC(=O)N(c3ccc(OC)c(OC)c3)C2=O)nc1N` (centres undefined), the cell count in assay [1] is 811. In addition, the inhibition in assay [1] is -3.6% (inactive); in assay [3], -110% (inactive); in assay [7] it was -6.56% (inactive); in assay [8], -2.72% (inactive). Besides, in assay [2], the inhibition of aggregation was -0.6% (inactive). The nuclei count in assay [2] was 95.4%; in assay [3] it was 135%. The fluorescence slope in assay [4] was -0.531 (inactive). Moreover, the NADPH fluorescence slope in assay [5] was 1.4e-05 (inactive). For the same molecule, the slope in assay [6] is 0.00718 (inactive).

With `CC(=O)Nc1ccc(S(=O)(=O)NCc2csc(-c3cccnc3)n2)cc1`, the cell count in assay [1] stood at 356. For the same molecule, the inhibition in assay [1] is -10.2% (inactive); in assay [3], -19.2% (inactive); in assay [7], 9.95% (inactive); in assay [8], 22.2% (inactive). The inhibition of aggregation in assay [2] is -11.8% (inactive). In addition, the nuclei count in assay [2] is 108%; in assay [3], 101%. For the same molecule, the fluorescence slope in assay [4] is -0.511 (inactive). Also, the NADPH fluorescence slope in assay [5] was -3.4e-05 (inactive). The slope in assay [6] is 0.00545 (inactive).

Consider `Brc1ccc(-c2csc(/N=C/N3CCOCC3)n2)cc1`, for which the cell count in assay [1] amounted to 531. The inhibition in assay [1] was -3.6% (inactive); in assay [3] it was 13.5% (inactive); in assay [7] it was -73.1% (inactive); in assay [8] it was -171% (inactive). The inhibition of aggregation in assay [2] was -0.1% (inactive). In addition, the nuclei count is 97.4% in assay [2] and 102% in assay [3]. Also, the fluorescence slope in assay [4] is -0.521 (inactive). Also, in assay [5], the NADPH fluorescence slope was -8.8e-05 (inactive). The slope in assay [6] was 0.00566 (inactive).

For `CCN1CCCC1CNC(=O)CS(=O)(=O)Cc1nc(-c2ccccc2C)oc1C` (centres undefined), in assay [1], the cell count amounted to 834. Besides, the inhibition was -0.6% (inactive) in assay [1], -87.9% (inactive) in assay [3], 5.3% (inactive) in assay [7] and 46.5% (inactive) in assay [8]. For the same molecule, the inhibition of aggregation in assay [2] is 3.2% (inactive). The nuclei count in assay [2] came out at 104%; in assay [3] it was 126%. Further, the fluorescence slope in assay [4] was -0.511 (inactive). In addition, the NADPH fluorescence slope in assay [5] was -3e-05 (inactive). In assay [6], the slope is 0.00452 (inactive).

Consider `Cc1ccc(-n2ncc3c(=O)n(CC(=O)N4CCCc5ccccc54)cnc32)cc1C`, for which the cell count in assay [1] worked out at 227. The inhibition is -2.8% (inactive) in assay [1], 9.3% (inactive) in assay [3], -13.9% (inactive) in assay [7] and -13.7% (inactive) in assay [8]. Further, the inhibition of aggregation in assay [2] is 10.4% (inactive). Also, the nuclei count in assay [2] worked out at 93.3%; in assay [3], 87.8%. Also, the fluorescence slope in assay [4] is -0.346 (inactive). For the same molecule, the NADPH fluorescence slope in assay [5] was -6.2e-05 (inactive). In addition, in assay [6], the slope was 0.00504 (inactive).

As for `Cc1nc2ccc(N3C(=O)CCC3=O)cc2[nH]1`, the cell count in assay [1] is 282. Besides, the inhibition in assay [1] was -8% (inactive); in assay [3] it was -42.2% (inactive); in assay [7] it was 6.8% (inactive); in assay [8], 15.6% (inactive). Besides, the inhibition of aggregation in assay [2] is 9.2% (inactive). The nuclei count is 92.3% in assay [2] and 113% in assay [3]. Besides, in assay [4], the fluorescence slope is -0.553 (inactive). Moreover, the NADPH fluorescence slope in assay [5] is 5.4e-06 (inactive). Moreover, the slope in assay [6] is 0.00593 (inactive).

For the molecule `Cc1cccc(C)c1NC(=O)CS(=O)CC(=O)NC1CCCc2ccccc21` (centres undefined), the cell count in assay [1] worked out at 562. For the same molecule, the inhibition in assay [1] is -5.5% (inactive); in assay [3], -73.7% (inactive); in assay [7] it was 12.3% (inactive); in assay [8] it was 20.9% (inactive). In assay [2], the inhibition of aggregation is -3.7% (inactive). For the same molecule, the figures for the nuclei count in assay [2] and in assay [3] were 62.2% and 108%, respectively. Further, in assay [4], the fluorescence slope is -0.61 (inactive). Also, in assay [5], the NADPH fluorescence slope is -3e-05 (inactive). In assay [6], the slope was 0.00417 (inactive).

As for `O=C(O)CCNc1nc(-c2ccccc2)nc2ccccc12`, the cell count in assay [1] was found to be 619. For the same molecule, the inhibition is -7.6% (inactive) in assay [1], -28.1% (inactive) in assay [3], -3.96% (inactive) in assay [7] and 7.69% (inactive) in assay [8]. The inhibition of aggregation in assay [2] was -14.3% (inactive). In addition, the nuclei count in assay [2] stood at 103%; in assay [3] it was 127%. The fluorescence slope in assay [4] is -0.579 (inactive). Besides, in assay [5], the NADPH fluorescence slope is 3e-05 (inactive). For the same molecule, the slope in assay [6] is 0.00675 (inactive).

Turning to `Cc1cccc(CC(=O)Nc2c3c(nn2-c2cccc(Cl)c2)CS(=O)C3)c1` (centres undefined), in assay [1], the cell count was found to be 394. The inhibition was 1% (inactive) in assay [1], -27.9% (inactive) in assay [3], -10.3% (inactive) in assay [7] and -33.4% (inactive) in assay [8]. Besides, the inhibition of aggregation in assay [2] is -17.3% (inactive). Also, the nuclei count turned out to be 106% in assay [2] and 110% in assay [3]. Moreover, the fluorescence slope in assay [4] is -0.57 (inactive). For the same molecule, the NADPH fluorescence slope in assay [5] is 2.8e-05 (inactive). Moreover, the slope in assay [6] is 0.00504 (inactive).

On to `COc1ccc(S(=O)(=O)N2CCN(Cc3ccc(Cl)cc3)CC2)cc1`, for which the cell count in assay [1] was 554. The inhibition is -5.4% (inactive) in assay [1], -97.9% (inactive) in assay [3], 0.485% (inactive) in assay [7] and -1.64% (inactive) in assay [8]. Further, the inhibition of aggregation in assay [2] is 24.4% (inactive). The nuclei count came to 61.1% in assay [2] and 148% in assay [3]. In assay [4], the fluorescence slope is -0.458 (inactive). For the same molecule, the NADPH fluorescence slope in assay [5] was -9.2e-06 (inactive). The slope in assay [6] was 0.00502 (inactive).

For the molecule `O=S(=O)(Nc1ncccn1)c1ccc(Nc2ncnc3ccccc23)cc1`, the cell count in assay [1] came out at 623. For the same molecule, the inhibition in assay [1] was -16.4% (inactive); in assay [3] it was -6% (inactive); in assay [7], -24.5% (inactive); in assay [8], 12.4% (inactive). For the same molecule, in assay [2], the inhibition of aggregation is -7.6% (inactive). In addition, the nuclei count amounted to 89.3% in assay [2] and 105% in assay [3]. Further, in assay [4], the fluorescence slope was -0.459 (inactive). Moreover, the NADPH fluorescence slope in assay [5] is -4.3e-05 (inactive). Also, the slope in assay [6] is 0.00604 (inactive).

Regarding `CC(C)OC(=O)CSc1nnc(-c2ccc(O)cc2)n1Cc1ccccc1`, the cell count in assay [1] was 289. Besides, the inhibition in assay [1] is -1% (inactive); in assay [3] it was -57.2% (inactive); in assay [7] it was 20.3% (inactive); in assay [8] it was 16.8% (inactive). Besides, the inhibition of aggregation in assay [2] was 12.9% (inactive). The nuclei count in assay [2] is 106%; in assay [3], 105%. Further, the fluorescence slope in assay [4] is -0.415 (inactive). The NADPH fluorescence slope in assay [5] was -4.5e-05 (inactive). Further, the slope in assay [6] is 0.00549 (inactive).

As to `O=C(Nc1nc2c(s1)CCc1ccccc1-2)c1cccs1`, the cell count in assay [1] amounted to 637. Moreover, the inhibition in assay [1] was -3.6% (inactive); in assay [3], 30.8% (inactive); in assay [7], 12.8% (inactive); in assay [8], -8.29% (inactive). The inhibition of aggregation in assay [2] was -9.4% (inactive). Moreover, the nuclei count came to 115% in assay [2] and 86.1% in assay [3]. Moreover, in assay [4], the fluorescence slope is -0.361 (inactive). The NADPH fluorescence slope in assay [5] was 1.5e-05 (inactive). Further, the slope in assay [6] was 0.00613 (inactive).
